About 83,000 compounds went through this panel and 20% of them were active in at least one assay; those are over-represented in the sample as a whole.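 Treatment: one concentration, 48 hours, 96-well format. Scoring: percent growth, with anything below 10 considered active.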 Values without a mark were called inactive. Active and inactive are the calls of the source.
The compounds below were run on MOLT-4 leukemia (assay: NCI-60 one-dose screen, 48 h (100 = growth as untreated, 0 = no growth, -100 = all killed)). Conditions: 10 µM unless noted.
Compound C=C1C(=O)O[C@H]2[C@H]1CC/C(COC(=O)NCCc1cccc(OC)c1)=C\CC[C@@]1(C)O[C@@H]21 has a growth of 11.5%. COc1ccccc1OCC(=O)Nc1sc2c(c1C(N)=O)CCC2 gave a growth of 26%. Work on CCc1c(C(=O)Nc2ccc3ccccc3c2)[nH]c(C)c1C(C)=O yielded a growth of 68.5%. Compound CCC(=O)Oc1ccc2c(c1)CC[C@@H]1[C@@H]2CC[C@]2(C)C[C@H](OC(=O)CC)C[C@@H]12 has a growth of 51.1%. COC(=O)CCCCN=Cc1c(O)c(O)c(C(C)C)c2cc(C)c(-c3c(C)cc4c(C(C)C)c(O)c(O)c(C=NCCCCC(=O)OC)c4c3O)c(O)c12 showed a growth of 14.4%. With COc1ccc2c(c1)C(C)Cc1c(N(C)C)ncnc1N2C (centres undefined) the growth was 33.1%. Compound Cc1ccc(S(=O)(=O)OCC(=O)Nc2ccc(C(=O)O)c(O)c2)cc1 has a growth of 57.1%. O=C(O)c1ccc(-n2cc(CNc3ccc(C(F)(F)F)cc3)c(-c3ccccc3)n2)cc1 gave a growth of 76.5%. With Cc1cc(C(=O)CSc2nc3ccccc3c(=O)[nH]2)c(C)n1C the growth was 118%. In the case of CC/C=C\C[C@H](O)C/C=C1/C(=O)C(Cl)=C[C@@H]1C/C=C\CCCC(=O)OC, the growth is reported as -6.11% (active). In the case of CCSc1nnc(Nc2ccc(C(C)C)cc2)s1, the growth is reported as 66.3%. Cc1ccc2nc(-c3c(N)n[nH]c3CCCO)[nH]c(=O)c2c1 gave a growth of 95.7%. COc1cc(C(=O)N2CCN(C(=O)c3ccco3)CC2)c(N)cc1OCc1ccccc1 was tested, and the growth was 95.4%. O=C(Nc1cccc(Cl)c1)c1cc([N+](=O)[O-])ccc1O gave a growth of 35.7%. For O=C(CNC(=O)c1cccc2ccccc12)Nc1ccccc1Oc1ccccc1, the growth was 24.2%. Nc1cccc2c1CN(C1CCC(=O)NC1=O)C2=O (centres undefined) gave a growth of 95.1%. Compound Nc1ccc(S(=O)(=O)c2ccc(Cl)cc2)cc1 has a growth of 103%. CNC(=O)c1cc(Oc2ccc3c(c2)sc2nc(-c4ccc(Cl)cc4)cn23)ccn1 showed a growth of 93%. Cc1cc(C)c2c(=O)[nH]c(SCC(=O)Nc3cccc(S(=O)(=O)N(C)C)c3)nc2n1 showed a growth of 96.1%. With CSc1ccccc1C#C/C=C\C#Cc1ccccc1N1CCCC1=O the growth was 27.4%. With O=S(=O)(NCCCNc1cc(-c2cn(-c3ccccc3)nc2-c2cccc(O)c2)ccn1)c1ccc(Cl)cc1 the growth was 4.49% (active). CC(=O)Oc1cccc(OC(C)=O)c1OC(C)=O was tested, and the growth was 82.4%. With C=C1C(=O)O[C@H]2[C@H]1CC/C(COC(=O)NCCc1ccc(Br)cc1)=C\CC[C@@]1(C)O[C@@H]21 the growth was -19.1% (active). Work on O=S=Nc1ccc([N+](=O)[O-])cc1 yielded a growth of 91.2%. Compound COc1ccc(N=C2NN=C(c3ccc(F)cc3)CS2)cc1OC has a growth of 73.4%. NC(C(=O)O)C(O)c1ccc(OCc2ccccc2)c(OCc2ccccc2)c1 (centres undefined) showed a growth of 98.9%. For CC/C=C\C[C@H]1C/C=C2/C(=O)C(Cl)=C[C@@H]2C/C=C\CCCC(=O)O1, the growth was -9.42% (active). Cc1sc2nc(CSc3nnc(-c4ccco4)o3)[nH]c(=O)c2c1C showed a growth of 48.7%. O=S(=O)(NCCCNc1cc(-c2cn(-c3ccccc3)nc2-c2cccc(O)c2)ccn1)c1cccc2ccccc12 gave a growth of 13.6%. Work on CN(C)c1nc(N)c(N=O)c(N)n1 yielded a growth of 105%. Work on O=C1NC(Cc2c[nH]c3ccccc23)C(=O)N1Cc1ccc(Cl)cc1 (centres undefined) yielded a growth of 85.4%. For COC(=O)c1ccc(C)cc1, the growth was 103%. COC(=O)CCCCCN=Cc1c(O)c(O)c(C(C)C)c2cc(C)c(-c3c(C)cc4c(C(C)C)c(O)c(O)c(C=NCCCCCC(=O)OC)c4c3O)c(O)c12 showed a growth of 13.6%. O=S(=O)(NCCCNc1nccc(-c2c(-c3ccc(F)c(O)c3)nc3sccn23)n1)c1ccc(Cl)cc1 gave a growth of 46.1%. For COc1ncc(-c2ccc3ncnc(Nc4cccc(Cl)c4)c3c2)cc1N(S(C)(=O)=O)S(C)(=O)=O, the growth was 69.9%. For CC(Br)C(O)c1cc2c(cc1Br)OCO2 (centres undefined), the growth was 104%. In the case of O=S(=O)(NCCCNc1cc(-c2cn(-c3ccccc3)nc2-c2cccc(O)c2)ccn1)c1ccc(Br)cc1, the growth is reported as -5.44% (active). Work on COc1ccc2c(c1)NC(=O)CN2c1nc(C)nc2ccccc12 yielded a growth of 23.7%. For NC(=O)c1c(NC(=O)c2ccc3c(c2)OCO3)sc2c1CCC(=O)C2, the growth was -20.8% (active).
